Measured values: PubChem BioAssay (NCI)
The panel holds about 83,000 compounds, 20% with a hit somewhere; the sample as a whole holds those more often.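 Cells were grown in 96-well plates and exposed to the test compound at a single concentration for 48 hours; results are reported as percent growth, with values below 10 considered active.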 Active and inactive are the calls of the source.

Tested on: KM12 colon
Experiment: NCI-60 one-dose screen, 48 h (100 = growth as untreated, 0 = no growth, -100 = all killed)
Conditions: 10 µM unless noted

**Q.** For `CCOP1(=O)CC(C)=C(Cl)C(P(=O)(O)O)C1` (centres undefined), which growth is on record?
**A.** Its growth is 105% (inactive).

**Q.** How did the growth turn out when `O=Nc1c(-c2c(O)[nH]c3cc(Br)ccc23)[nH]c2ccccc12` was run?
**A.** Its growth is -89.9% (active).

**Q.** `C=CCNC(=S)NNc1ccc([N+](=O)[O-])cn1` was tested. Which growth did it give?
**A.** Its growth is 99.4% (inactive).

**Q.** How did the growth turn out when `CCOC(=O)NNc1[nH]c(-c2ccc(OC)cc2)cc1C#N` was run?
**A.** The growth was 74.7% (inactive).

**Q.** For `C=CCC(CCC(CC=C)C(=O)OCC)C(=O)OCC` (centres undefined), which growth is on record?
**A.** Its growth is 99.8% (inactive).

**Q.** For `O=C(CCl)NC1c2ccccc2Oc2ccccc21`, which growth is on record?
**A.** Its growth is 82.6% (inactive).

**Q.** For `O=C(N/N=C\c1ccc(Cl)cc1)C(=O)N/N=C\c1ccc(Cl)cc1`, which growth is on record?
**A.** The growth was 106% (inactive).

**Q.** For `C=C(NC(=O)[C@H](C(C)C)N(C)c1cccc2[nH]ccc12)C(=O)OC`, which growth is on record?
**A.** The growth was 109% (inactive).

**Q.** Which growth does the source give for `COc1ccc(C2=NN(C(=O)c3cc(-c4ccc(C)cc4)nc4ccccc34)C(c3cc(-c4ccccc4)nn3-c3ccccc3)C2)cc1` (centres undefined) here?
**A.** Its growth is 90.8% (inactive).

**Q.** `COc1ccc(C(=O)N2N=C(c3ccc(Br)cc3)CC2c2cn(-c3ccccc3)nc2-c2ccccc2)cc1` (centres undefined) was tested. Which growth did it give?
**A.** Its growth is 55.6% (inactive).

**Q.** With `CC(=O)O.[In]` as the compound, how does the growth read?
**A.** Its growth is 104% (inactive).

**Q.** Which growth does the source give for `COc1ccc(NC(=O)/C=C(C)/C=C/C=C(C)/C=C/C2=C(C)CCCC2(C)C)cc1` here?
**A.** Its growth is 88.9% (inactive).

**Q.** `CCOC(=O)CCCCCCCCC(=O)OCC` was tested. Which growth did it give?
**A.** The growth was 105% (inactive).

**Q.** For `COC(=O)C(N)CC(C)C` (centres undefined), which growth is on record?
**A.** Its growth is 93.8% (inactive).

**Q.** For `O=C(/C=C1\C(=O)N(Cc2ccc([N+](=O)[O-])cc2)c2ccccc21)c1ccc(OCCN2CCCCC2)cc1`, which growth is on record?
**A.** The growth was 3.66% (active).

**Q.** `Cc1ccc2c(O)c(O)cc(NC(C)CCCN)c2n1` (centres undefined) was tested. Which growth did it give?
**A.** Its growth is 109% (inactive).

**Q.** How did the growth turn out when `N/C(=N\O)c1ccncc1` was run?
**A.** The growth was 102% (inactive).

**Q.** How did the growth turn out when `COc1cc(/C=C/C(=O)c2ccc(F)cc2)ccc1OCCCCOc1cc2c(cc1OC)C(=O)N1CCCC1C=N2` (centres undefined) was run?
**A.** The growth was -64.1% (active).

**Q.** For `COc1cc(-c2cc3cnccc3c3nc(N)c4ccncc4c23)cc(OC)c1OC`, which growth is on record?
**A.** Its growth is 48.1% (inactive).

**Q.** For `CC[n+]1c(C)ccc2cc(C)ccc21`, which growth is on record?
**A.** The growth was 80.7% (inactive).

**Q.** `O=C(/C=C/c1ccc(Br)cc1)c1ccccc1` was tested. Which growth did it give?
**A.** Its growth is 39.6% (inactive).

**Q.** Which growth does the source give for `CCN(CC)CCNc1ncnc2c1cnn2-c1ccc(Cl)cc1` here?
**A.** Its growth is 67.5% (inactive).

**Q.** With `C/C(=C\c1ccc2ccccc2c1)[N+](=O)[O-]` as the compound, how does the growth read?
**A.** The growth was 56% (inactive).

**Q.** For `Oc1ccccc1/C=N/N=C/c1c(O)ccc2ccccc12`, which growth is on record?
**A.** Its growth is 76.4% (inactive).

**Q.** With `CC(=O)CC(=O)OC/C=C(/C)CCC=C(C)C` as the compound, how does the growth read?
**A.** Its growth is 105% (inactive).

**Q.** For `COc1cccc2c1nc1cccc(OC)c1[n+]2[O-]`, which growth is on record?
**A.** Its growth is 54.9% (inactive).

**Q.** With `COc1ccc(/C=C2\SC(=O)N(Cc3cc(=O)oc4ccc(OC)cc34)C2=O)cc1` as the compound, how does the growth read?
**A.** The growth was 88.9% (inactive).

**Q.** For `CCCCCSc1ccc2nc(NC(=O)OCC)sc2c1`, which growth is on record?
**A.** Its growth is 19.7% (inactive).

**Q.** With `CCNc1nnc(COc2ccc(CNC(=O)CCCC/C=C/C(C)C)cc2OC)o1` as the compound, how does the growth read?
**A.** The growth was 98.2% (inactive).

**Q.** Which growth does the source give for `CCCCCCCCCCN1CC2CCCCC2C1` (centres undefined) here?
**A.** The growth was 65.3% (inactive).

**Q.** Which growth does the source give for `CCCCCCCCCCCCCCCC[n+]1cccc(C#N)c1` here?
**A.** The growth was 44.4% (inactive).

**Q.** With `Nc1nc2c(c3ncncc13)C(c1cccc(C(F)(F)F)c1)Cc1ncncc1-2` (centres undefined) as the compound, how does the growth read?
**A.** The growth was 28.9% (inactive).

**Q.** Which growth does the source give for `O=P(OCCCl)(OCCCl)C(O)c1ccccc1Cl` (centres undefined) here?
**A.** Its growth is 104% (inactive).

**Q.** `CCCCCCCCCCCCOC(=N)N(C)C` was tested. Which growth did it give?
**A.** Its growth is 101% (inactive).

**Q.** How did the growth turn out when `COC(=O)C(C(=O)OC)C(Br)C(Br)C(Br)c1ccccc1` (centres undefined) was run?
**A.** Its growth is 101% (inactive).

**Q.** With `CCCCCCCCCC(C)NC(=O)CCl` (centres undefined) as the compound, how does the growth read?
**A.** The growth was 101% (inactive).

**Q.** How did the growth turn out when `CC1=C(C)C[C@]2(C(=O)O[C@H]3CCCC[C@@H]32)[S@](=O)C1` was run?
**A.** The growth was 101% (inactive).

**Q.** How did the growth turn out when `CCCCN(CCC)CCCCCCCCCCN1CCCc2ccccc21` was run?
**A.** The growth was 45.2% (inactive).

**Q.** With `CCCCCCCCCC[N+](C)(C)N` as the compound, how does the growth read?
**A.** The growth was 99.8% (inactive).
